# From PubChem BioAssay (NCATS)
# Results filed as inconclusive are left out. Unmarked numbers belong to inactive results. Activity calls are given as the source filed them. Calls come from the whole dose curve; as a rule, active = well fitted cell-killing curve with a large enough effect; inconclusive = small, poorly fitted or top-dose-only effect; inactive = flat fitted curve, though single readings scatter.
# Assay: qHTS of pediatric cancer cell lines to identify multiple opportunities for drug repurposing: Primary screen for RD cells (AID 1347104); note: nearly all actives have a fitted effect of over 55% in size
# Settings: RD rhabdomyosarcoma viability, CellTiter-Glo luminescence, 48 h; series mostly up to 46 µM; activity change, negative = cytotoxic: at the top concentration
# Source text: Drug repurposing or repositioning has been offered as a strategy for drug development in oncology programs. This approach has special potential for childhood cancers and other rare or orphan diseases, where the expected return on new drug development has been a disincentive to pharmaceuticals. […] In this project we exploit the poly-pharmacology of drugs to discover new indications via phenotypic screening of a panel of 19 well-characterized cell lines derived from solid tumors seen in children and adolescents. The goal is to identify approved drugs with previously unrecognized anticancer properties that has the potential to reveal new mechanisms and biological processes involved in carcinogenesis or drug resistance. We employed a titration-based paradigm (quantitative high-throughput screening or qHTS), where all compounds were tested at multiple concentrations for their effect on cell viability. Concentration-response curves (CRCs) were derived directly from the primary screen, and both potency and efficacy values were used to identify compounds with robust bioactivity profiles. We screened the NIH Chemical Genomics Center (NCGC) Pharmaceutical Collection (NPC) and Mechanism Interrogation Plate (MIPE) small molecule collections of approved and investigational compounds against these cell lines; and measured metabolically active cells after 48 hours of compound treatment as a proxy for cell viability. […] Assay Submitter: Nathalia J. Martinez, National Center for Advancing Translational Sciences, National Institutes of Health, Rockville, MD, USA; email: natalia.martinez@nih.gov Shen, M et al. Quantitative high-throughput phenotypic screening of pediatric cancer cell lines identifies multiple opportunities for drug repurposing. Oncotarget 2017 Dec 19;9(4):4758-4772. PMID 29435139.
# The cells were obtained from University of North Carolina (UNC), Pediatric Preclinical Testing Program (PPT), and Coriell Institute (CI). qHTS cell viability assay: Cells were assayed in growth media at a density of 500-1,000 cells/well. Five microliters of cells were dispensed into 1,536-well, white, solid-bottom, TC-treated plates (Greiner Bio One) using a multidrop dispenser and incubated at 37 degrees C, 5% CO2, under a humidified atmosphere for 5 hours. Twenty-three nanoliters of compounds and controls (neutral control DMSO or positive control bortezomib at final concentration of 2.3 µM) were subsequently transferred by Kalypsys pintool. For primary screens, the MIPE collection was tested at 11-point dilutions (final concentrations range from 0.78 nM to 46 µM) and the NPC collection at 8-point dilutions (final concentrations range from 0.59 nM to 46 µM). Compounds tested in follow-up screens were assayed at 11-point dilutions. Cells were incubated for 48 hours, followed by addition of 3 µL of CellTiter-Glo (Promega). After a 15 min incubation at room temperature, samples were analyzed for luminescence intensity using a ViewLux High-throughput CCD imager equipped with clear filters.
# Potency is the fitted concentration of half-maximal effect.
Structure (SMILES),Potency,"activity change, negative = cytotoxic [%]"
Cc1ccc(NC(=O)Nc2cc(C(F)(F)F)ccc2F)cc1Nc1ccc2c(c1)NC(=O)C2=Cc1ccc[nH]1,18.7 µM (active),–
O=C(Nc1ncc(SCCN2CCCC2)s1)[C@]1(c2ccc(S(=O)(=O)C3CC3)cc2)C[C@@H]1C1CCCCC1,14.8 µM (active),–
CN(C)CCOc1ccc(C(=C(CCCl)c2ccccc2)c2ccccc2)cc1,–,-6.85
COc1ccc(-c2oc3c(CC=C(C)C)c(O)cc(O)c3c(=O)c2O)cc1,37.2 µM (active),–
C=C1c2cccc(O)c2C(O)=C2C(=O)[C@@]3(O)C(O)=C(C(N)=O)C(=O)[C@@H](N(C)C)[C@@H]3[C@@H](O)[C@H]12,–,-6.11
CCOC(=O)N1c2ccc(C(F)(F)F)cc2[C@@H](N(Cc2cc(C(F)(F)F)cc(C(F)(F)F)c2)C(=O)OC)C[C@H]1CC,–,-9.49
CN1CCc2c(n(Cc3ccc(C(=O)NO)cc3)c3ccccc23)C1,18.7 µM (active),–
Nc1[nH]nc2nnc(-c3c(-c4ccccc4)nn4ccccc34)cc12,11.8 µM (active),–
COc1cc2nc(-c3cc(F)ccc3O)nc(N[C@@H]3CNC[C@@H]3C(C)(C)O)c2cc1OC,33.2 µM (active),–
N#CC(c1ccnc(NCCc2cccnc2)n1)c1nc2ccccc2s1 (stereo not given),23.5 µM (active),–
Cc1ccc(NC(=O)c2ccc(CN3CCN(C)CC3)cc2)cc1Nc1nc(-c2cccnc2)cs1,18.7 µM (active),–
Cc1[nH]c(C=C2C(=O)Nc3ccc(S(=O)(=O)N(C)c4cccc(Cl)c4)cc32)c(C)c1C(=O)N1CCN(C)CC1,29.6 µM (active),–
CC1(C)OC2CC3C4CC(F)C5=CC(=O)C=CC5(C)C4C(O)CC3(C)[C@]2(C(=O)CO)O1 (stereo not given in full),–,11.1
Cc1cc(CS(=O)(=O)c2ccccc2)cc(OCc2ccc(CN3CCC[C@H]3CO)cc2)c1,5.9 µM (active),–
c1ccc(CNc2nc(N3CCOc4ccccc43)nc3c2CCCC3)cc1,–,-13.1
CCNC(=O)[C@H]1O[C@@H](n2cnc3c(N)nc(NCCc4ccc(CCC(=O)O)cc4)nc32)[C@H](O)[C@H]1O,–,7.55
Nc1ncnc2c1ncn2[C@@H]1O[C@H](CO)[C@@H](O)[C@@H]1O,1.66 µM (active),–
NC[C@H]1O[C@H](O[C@@H]2[C@@H](O)[C@@H](O[C@H]3O[C@H](CO)[C@@H](O)[C@H](N)[C@@H]3O)[C@H](N)C[C@@H]2N)[C@H](O)[C@@H](O)[C@H]1O,–,1.11
CCC(=C(c1ccc(O)cc1)c1ccc(OCCNC)cc1)c1ccccc1,33.2 µM (active),–
CN(C)c1nc(Cc2ccc(NC(=O)c3ccc(C(F)(F)F)cc3)cc2)nc(N(C)C)c1CC(=O)O,–,7.96

Structure (SMILES),Potency,"activity change, negative = cytotoxic [%]"
N[C@@H](CC(=O)N1CCn2c(nnc2C(F)(F)F)C1)Cc1cc(F)c(F)cc1F,–,-5.73
Fc1ccc(C(c2ccc(F)cc2)N2CCN(CC=Cc3ccccc3)CC2)cc1,–,-14.8
N#CC(=C1Nc2ccccc2S1)c1ccnc(OCc2ccc(CN3CCOCC3)cc2)n1,0.662 µM (active),–
NC(=O)c1ccc(N(C(N)=O)c2c(F)cccc2F)nc1-c1ccc(F)cc1F,–,-20.4
COc1cccc(OC)c1-c1cc(C(=O)NC2(C(=O)O)C3CC4CC(C3)CC2C4)nn1-c1ccnc2cc(Cl)ccc12 (stereo not given),–,-1.34
CN1CCC[C@H]1CCO[C@](C)(c1ccccc1)c1ccc(Cl)cc1,37.2 µM (active),–
OC[C@H]1O[C@@H](O[C@H]2[C@@H](O)[C@@](O)(CO)O[C@@H]2CO)[C@H](O)[C@@H](O)[C@@H]1O,–,-5.87
CC(=O)OCC(=O)[C@@]1(O)CC[C@H]2[C@@H]3CCC4=CC(=O)C=C[C@]4(C)[C@@H]3[C@@H](O)C[C@@]21C,–,-7.66
CO[C@H]1/C=C\O[C@@]2(C)Oc3c(C)c(O)c4c(O)c(c(C=NN5CCN(C6CCCC6)CC5)c(O)c4c3C2=O)NC(=O)C(C)=CC=C[C@H](C)[C@H](O)[C@@H](C)[C@@H](O)[C@@H](C)[C@H](OC(C)=O)[C@H]1C,0.209 µM (active),–
CCC=CC[C@H]1C(=O)CC[C@@H]1CC(=O)OC,–,7.89
Cc1cccc(-c2[nH]c(C(C)(C)C)nc2-c2ccc3c(c2)OCO3)n1,9.35 µM (active),–
Nc1ncnc2c1c(-c1cccc(OCc3ccccc3)c1)cn2C1CC(CN2CCC2)C1 (stereo not given),7.43 µM (active),–
Cc1cccc2c1CC[C@H](CN1CCC(c3c(Cl)cccc3Cl)CC1)C[C@@H]2O,33.2 µM (active),–
Cc1cccc(Nc2nc(N[C@@H]3CCCC[C@H]3N)ncc2C(N)=O)c1,16.6 µM (active),–
CC(=O)OCC(=O)[C@@]12OC(C)(C)O[C@H]1C[C@H]1[C@@H]3C[C@H](F)C4=CC(=O)C=C[C@]4(C)[C@@]3(F)[C@@H](O)C[C@@]12C,–,8.02
C[C@H]1[C@H](O)O[C@@H]2O[C@@]3(C)CC[C@@H]4[C@H](C)CC[C@@H]1[C@@]24OO3,1.87 µM (active),–
COc1cc(N2CCN(C)CC2)ccc1Nc1nc(N)c(C(=O)c2c(Cl)cccc2Cl)s1,29.6 µM (active),–
CC(C)C[C@H](NC(=O)c1cc2ccccc2s1)C(=O)N1CCN(C(=O)[C@H](CO)NS(=O)(=O)c2ccc(Cl)cc2Cl)CC1,29.6 µM (active),–
Cc1cc2nc3c(=O)[nH]c(=O)nc-3n(CC(O)C(O)C(O)CO)c2cc1C (stereo not given),–,2.17
N#Cc1c(N(CC(=O)O)CC(=O)O)sc(C(=O)O)c1CC(=O)O,–,11.5
